High-throughput results: PubChem, National Center for Advancing Translational Sciences (NCATS)
Rango release inh = inhibitors of RanGTP-induced Rango-importin beta complex dissociation; O95149+P62826; Biochemical FRET Rango-importin beta, RanGTP-induced dissociation; Potency, µM (highest dose often 46.1 µM), for the others: at the top dose activity change, negative = inhibition; 340,000 compounds, 0.071% hits; calls by dose curve; further: % of control where 0% means no effect; nearly all actives have a fitted effect of over 45% in size
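Compounds sat 5 min at room temperature with 0.1 uM Rango biosensor plus 0.25 uM importin beta, then FRET pre-read. RanGTP-RCC1 (0.6 uM Ran, 2mM GTP, 0.2 uM RCC1) added for 45 min, and the CFP/YFP post-read measured blocked complex dissociation.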
Rango-impB inh = Rango-importin beta binding inhibition. Q14974. 340,000 compounds, 0.031% hits. Potency, µM (highest dose often 92.2 µM), inactives show at the highest dose inhibition of complex formation. Rango CFP/YFP FRET sensor + importin beta, 45 min. AID 540263; calls by dose curve;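 further: 0% = DMSO wells and 100% = buffer wells lacking importin beta; nearly all actives have a fitted effect of over 15% in size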
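FRET biosensor Rango (snurportin 1 IBB between N-terminal EYFP and C-terminal Cerulean), 50 nM in PBS/1 mM DTT/0.02% Tween-20/0.1% BSA, preincubated 5 min RT with compound; 0.125 microM importin beta added, 45 min RT, CFP/YFP FRET ratio read.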
S-ASM inh = blocks human secretory acid sphingomyelinase; P17405; placental ASM, HMU-PC fluorogenic substrate, 60 min; Potency, µM (highest dose often 57.5 µM), for inactives: top-dose activity change, negative = inhibition, most hits filed as inhibitors; 340,000 compounds, 0.006% hits
Target sequence (P17405 47-631 limits assumed): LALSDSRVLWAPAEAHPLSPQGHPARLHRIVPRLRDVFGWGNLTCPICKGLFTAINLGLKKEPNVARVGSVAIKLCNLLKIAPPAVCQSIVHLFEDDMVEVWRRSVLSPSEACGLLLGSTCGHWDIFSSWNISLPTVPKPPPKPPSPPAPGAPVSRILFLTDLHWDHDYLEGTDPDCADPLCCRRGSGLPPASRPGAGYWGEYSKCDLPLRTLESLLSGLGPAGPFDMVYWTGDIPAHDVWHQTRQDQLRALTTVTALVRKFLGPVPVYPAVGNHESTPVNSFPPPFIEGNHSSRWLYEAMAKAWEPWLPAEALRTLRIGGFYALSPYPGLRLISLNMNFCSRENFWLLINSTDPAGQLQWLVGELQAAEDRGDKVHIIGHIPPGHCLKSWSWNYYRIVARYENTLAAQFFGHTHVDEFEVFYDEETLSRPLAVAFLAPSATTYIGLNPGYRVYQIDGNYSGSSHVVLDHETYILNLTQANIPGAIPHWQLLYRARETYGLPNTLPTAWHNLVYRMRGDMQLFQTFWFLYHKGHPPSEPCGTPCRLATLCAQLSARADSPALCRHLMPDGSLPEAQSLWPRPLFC
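qHTS format. ASM enzyme prepared from human placenta hydrolyses the fluorogenic substrate HMU-PC0 (9 uM final) over 60 min at 37 °C after a 10 min compound preincubation.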
aSyn rescue = alpha-synuclein toxicity inhibition in yeast. Yeast expressing alpha-synuclein, growth rescue, BacTiter-Glo, 24 h. Potency, µM (series often up to 46.1 µM), for inactives: at the highest dose growth rescue (activation), actives largely listed as activators. 370,000 compounds, 0.14% hits; further: % of control where 0% means no effect; nearly all actives have a fitted effect of over 65% in size
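Rescue of yeast growth: cells expressing toxic alpha-synuclein, induced in galactose at OD600 0.02, incubated with compound 24 h at 30 C. ATP luminescence quantified growth; inhibitors of toxicity appear as activators.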
TDP-43 yeast inh = inhibitors of TDP-43 toxicity in yeast. TDP-43 expressing yeast growth rescue, BacTiter-Glo, 24 h. Potency, µM (highest dose often 46.1 µM), without a hit: top-dose growth rescue (activation), hits mostly activators. 410,000 compounds, 1.8% hits; further: % of control where 0% means no effect; nearly all actives have a fitted effect of over 50% in size
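Cell-based yeast growth screen: TDP-43 expression induced in galactose, inoculum OD600=0.02 after raffinose pregrowth to mid-log. Read-out BacTiter-Glo luminescence at 24 hr, 30 deg C; inhibition of toxicity seen as signal increase.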
Abeta yeast res = A-beta toxicity reversal in yeast; 410,000 compounds, 0.063% hits; yeast expressing A-beta42, growth rescue, OD600, 48 h; response scale: 0% DMSO, 100% iron-clioquinol control; AID 1347071; Potency, µM (doses to about 46.1 µM), hits mostly activators; further: nearly all actives have a fitted effect of over 55% in size
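Growth rescue measured by 600 nm absorbance after 48 h yeast culture at 30 C with compound. Values normalized between DMSO and an equimolar ferric chloride plus clioquinol control.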
An asterisk follows results filed as active; i = inactive; ? = inconclusive; . = no result shown. Only some compounds are listed: those with a hit (about 2% of all), similar ones and a draw of the others. Unless noted, the call rests on the fitted dose curve; in most records, active means well fitted curve in the direction sought with a large enough effect; inconclusive means small, poorly fitted or top-dose-only effect, or another doubt; inactive means no such curve, though single readings can be large; an effect the other way counts as inactive or inconclusive. Potency means the concentration at half of the fitted maximal effect.

SMILES	Rango release inh	Rango-impB inh	S-ASM inh	aSyn rescue	TDP-43 yeast inh	Abeta yeast res
COc1cccc(-c2nc(CCl)cs2)c1OC	-19.6%	0.7%	-3.7%	0.8%	14.1µM*	i
COc1ccc(N2C(=O)CC(Sc3nc(C)c4c(n3)CCCC4)C2=O)cc1 (stereo not given)	5.5%	0.9%	-0.8%	4.2%	-7.6%	i
COc1ccc(-c2csc(C(O)c3ccc(F)c(OC)c3)n2)cc1 (stereo not given)	.	.	.	17.8µM*	22.4µM*	?
Cn1c(N)c(C(C[N+](=O)[O-])c2c(F)cccc2Cl)c(=O)n(C)c1=O (stereo not given)	?	-1.7%	5.3%	9.9%	11.2µM*	i
CC1(C)Cc2cccc(C(=O)Nc3ccc(Cl)cc3)c2O1	0.3%	0.0%	-3.0%	-17.5%	17.8µM*	i
Cc1ccc(-c2c(C(=O)N(C)Cc3ccccc3)oc(=O)c3ccccc23)cc1	-8.6%	6.1%	-1.1%	0.3%	12.6µM*	i
CCCc1nn2c(=O)cc(COC(=O)c3ccccc3NC(=O)COc3ccccc3F)nc2s1	.	.	.	.	-2.6%	i
O=C(OCc1ccccc1Cl)c1cc([N+](=O)[O-])ccc1N1CCOCC1	3.8%	3.9%	-16.1%	19.1%	20µM*	i
O=C(NC(=S)Nc1ccccc1Br)C1CC1	-10.1%	0.3%	-0.1%	-10.4%	12.6µM*	i
CCn1nccc1C(=O)Nc1ccc(Cl)cn1	4.2%	-0.6%	-0.4%	0.6%	29.8%	i
COc1ccccc1-c1cc(NC(=O)COc2ccccc2Cl)n(-c2ccccc2)n1	.	.	.	.	23.6%	i
CCOc1ccc(NC(=O)CSc2cc(C)c3ccccc3n2)cc1	.	.	.	.	19.2%	i
Cc1cccc(OCc2ccc(-c3nc(C#N)c(NCCN(C)C)o3)o2)c1	.	.	.	.	27.7%	i
Cc1nc(N2CCCC2)c2c(C(=O)N3CCN(c4cc(Cl)ccc4C)CC3)c(C)oc2n1	.	.	.	.	1.0%	i
CCOC(=O)c1c(NC(C)=O)sc2c(O)c(Br)cc(Br)c12	10.8%	2.0%	-23.5%	-4.2%	12.6µM*	i
CCN(CC)CCNC(=O)c1[nH]c2ccccc2c1Sc1ccc(Cl)cc1	.	.	.	.	8.1%	i
CN1CCN(c2ncc3c(n2)CCN(Cc2cc(Br)cs2)C3)CC1	.	.	.	.	18.5%	i
CCc1ccc2nc(N(Cc3cccnc3)C(=O)Cc3ccccc3)sc2c1	.	.	.	.	28.2µM*	i
C=CCNC(=O)c1nc2ccccc2s1	-15.4%	0.1%	-3.5%	-5.0%	9.0%	i
COc1cc(NC(=O)c2ccccc2)cc(OC)c1	-14.2%	-1.3%	-2.6%	3.55µM*	0.0%	i
Cc1ccc(NC(=O)Cn2c(=O)n(CC3CCCO3)c(=O)c3ccccc32)cc1 (stereo not given)	.	.	.	.	29.4%	i
CN1CCN(C(c2ccc(Cl)cc2Cl)c2sc3nc(-c4ccco4)nn3c2O)CC1 (stereo not given)	.	.	.	.	?	i
O=C(Nc1cccc(NC(=O)c2c(F)cccc2F)n1)c1c(F)cccc1F	0.8%	2.7%	2.6%	-21.0%	0.0%	i
CCSc1nc(C)cc(C)c1S(=O)(=O)c1ccccc1C	0.1%	-1.2%	-1.6%	-12.2%	21.2%	i
Cc1c(Cl)cccc1Nc1nc(N)nc(CSc2nc3ccccc3s2)n1	5.1%	-2.0%	-10.2%	-12.6%	15.8µM*	i
SMILES	Rango release inh	Rango-impB inh	S-ASM inh	aSyn rescue	TDP-43 yeast inh	Abeta yeast res
N/C(=N\OC(=O)CCC1CCCCC1)c1cccc([N+](=O)[O-])c1	0.4%	-3.4%	-5.0%	-11.3%	2.6%	i
COc1ccc(-n2nc3c(c2NC(=O)C(=O)NCc2ccccc2)CSC3)cc1	.	.	.	.	15.7%	i
Oc1ccc2ccccc2c1/C=C/c1ccc2c(Br)cc(Br)c(O)c2n1	?	?	7.4%	?	15.8µM*	i
COc1ccccc1NC(=O)COC(=O)c1c(C)nn(-c2ccccc2)c1C	-1.5%	4.2%	-1.3%	-2.0%	17.8µM*	i
CCOc1cc(C(=O)NCc2ccc3c(c2)CCN3C(=O)c2ccc(F)cc2)cc(OCC)c1OCC	.	.	.	.	14.2%	i
COc1ccc(C(=O)CC2(O)C(=O)N(Cc3cccc(C(F)(F)F)c3)c3ccccc32)cc1 (stereo not given)	.	.	.	?	22.4µM*	i
O=C(Nc1cccn(Cc2c(Cl)cccc2Cl)c1=O)c1ccccc1Cl	-11.7%	-1.2%	-1.0%	-10.7%	3.98µM*	i
